# Pf growth 48h: Primary qHTS for delayed death inhibitors of the malarial parasite plastid, 48 hour incubation; P. falciparum luciferase growth in erythrocytes, 48 h; Potency, µM (titrated, usually from 28.7 µM), without a hit: at the highest dose activity change, negative = inhibition, usual class: inhibitors; hit rate 5.9% among 310,000; note: potency is the fitted concentration of half-maximal effect; % is set by controls: 0 for no effect and ±100 for the full control effect
#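 First compound was added to culture medium, then infected red cells at 0.1% parasitemia and 2% hematocrit (final). After incubation at 37 C under 5% CO2, luciferase detection reagent was dispensed and light output recorded.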
# Cycloheximide cs: Cycloheximide Counterscreen for Small Molecule Inhibitors of Shiga Toxin; max response, %; cell reporter, cycloheximide protein synthesis inhibition counterscreen; hit rate 12% among 300,000; in the data active = max response mostly above about 13%, no sharp cut-off; inactive = mostly below about 14%; note: read at 38.3 µM for the half of the compounds with a filed dose; 0% is about no effect
# Shiga inhibitor: A qHTS for Small Molecule Inhibitors of Shiga Toxin; Vero cells, Shiga toxin protein synthesis inhibition reporter; inhibition, % at 38.7 µM; AID 2315, 2010; hit rate 9.2% among 290,000; in the data active = inhibition mostly above about 28%, no sharp cut-off; inactive = mostly below about 43%; note: 0% is about no effect
# HCMV inh: qHTS Assay for inhibitors of the human cytomegalovirus (HCMV) | HFF cells, HCMV-luciferase reporter, 72 h; hits give low values | activity change, negative = inhibition, % at 57.5 µM | hit rate 4.5% among 410,000 | AID 1259415, 2018; in the data active = activity change below about -60%; inconclusive = no clear call, values can overlap the other calls; inactive = above about -39%; note: % is set by controls: 0 for no effect and ±100 for the full control effect
#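 Luciferase read-out from HCMV-luciferase-infected HFFs (MOI 1 PFU/cell) 72 h post infection at 37C; compounds added after 16 h cell attachment; activity normalized between buffer-only basal and Salinomycin (10uM) inhibitor controls.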
# Pf growth 96h: Primary qHTS for delayed death inhibitors of the malarial parasite plastid, 96 hour incubation; Potency, µM (top dose mostly 28.7 µM), for the others: at the highest dose activity change, negative = inhibition, usual class: inhibitors; hit rate 6.9% among 320,000; P. falciparum luciferase reporter growth, 96 h; note: potency is the fitted concentration of half-maximal effect; % is set by controls: 0 for no effect and ±100 for the full control effect
#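 Two-generation exposure (96 h) targets delayed-death phenotype. Reporter parasites carrying integrated firefly luciferase, in red cells at 2% hematocrit and 0.05% parasitemia final, kept at 37 C, 5% CO2; luminescence loss indicates inhibition.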
# The depositor's hits bear a star; i = inactive; ? = inconclusive; . = no result shown. This is a sample that favours compounds with a hit; in the whole collection about 20% have one here. Unless noted, calls come from the whole dose curve; as a rule, active = well fitted inhibition curve with a large enough effect; inconclusive = small, poorly fitted or top-dose-only effect, or another doubt; inactive = no such curve, though single readings can be large or run the other way.
SMILES,Pf growth 48h,Cycloheximide cs,Shiga inhibitor,HCMV inh,Pf growth 96h
COCCNc1oc(-c2ccc(OC)cc2)nc1C#N,.,.,.,60,.
O=C(O)c1ccccc1NN=C1CCCCC1,123%,57*,110*,93,119%
CCCSc1nsc(SCCC)c1C#N,.,22*,46*,4,?
CN(C(=O)CCCN1C(=O)c2cccc3cccc(c23)C1=O)c1ccccc1,-9%,-3,-8,-62*,-9%
Cc1nc2scc(C)n2c(=O)c1S(=O)(=O)Nc1ccc(N2CCOCC2)c(Cl)c1,-5%,6,-5,?,9.3µM*
CCOc1cc2c(cc1OCC)C(CC(=O)O)N(C(=O)Nc1ccccc1C(F)(F)F)CC2 (stereo unspecified),.,.,.,53,.
Cc1ccc(C(=O)CN2C(=O)c3ccccc3S2(=O)=O)cc1,3.7µM*,-2,-18,-88*,76%
S=C(c1ccccc1)N1CCCc2ccccc21,-16%,-2,-6,-17,-2%
CC(C)[C@H]1C(=O)Nc2ccccc2N1C(=O)N[C@@H](Cc1ccccc1)C(=O)N[C@@H](C(=O)O)c1ccccc1,34%,-2,-2,10,47%
Cc1ccc(NC(=O)c2c(C)oc3ccc(O)c(CN4CCCCC4)c23)c(C)c1,.,.,.,-20,.
COc1ccc(CC(=O)Cc2ccc(OC)c(OC)c2)cc1OC,.,.,.,-4,.
O=C(C1CCN(C2CCN(C/C(Cl)=C/c3ccccc3)CC2)CC1)N1CCOCC1,-11%,-4,-6,-35,10µM*
CCc1ccc(C(=O)NC(Cc2c[nH]c3ccccc23)C(=O)OCC(=O)c2ccc(Br)cc2)cc1 (stereo unspecified),.,.,.,0,.
CC(C)(C)NC(=O)CN(C(=O)C(=O)Nc1ccc2c(c1)OCCO2)C(C)(C)C,-13%,-4,-13,16,57%
Cc1ccc(C)c(NC(=O)C(CC(C)C)N2Cc3ccccc3C2=O)c1 (stereo unspecified),.,.,.,-16,.
CCN(CC1COc2ccccc2O1)C(=S)Nc1ccc(F)cc1 (stereo unspecified),-22%,3,12,?,0%
Cc1ccc(-c2onc(C)c2C)cc1S(=O)(=O)N1CC(C)Oc2ccccc21 (stereo unspecified),15µM*,22,6,?,-29%
O=C(COc1coc(CN2CCN(c3ccccc3)CC2)cc1=O)NC1CCCCC1,12µM*,.,.,-24,?
Cc1c(OC(C)C(=O)NCC2CCC(C(=O)O)CC2)ccc2c(-c3ccccc3)cc(=O)oc12 (stereo unspecified),?,0,13,-25,?
Cc1cc(=O)n2c3ccccc3n(CC(O)CN3CCOCC3)c2c1C#N (stereo unspecified),-1%,-5,-11,-16,?
COc1ccc(C2CCCN2C(=S)Nc2ccccc2C)cc1OC (stereo unspecified),9.3µM*,3,0,-25,?
Cc1ccccc1/C=N/NC(=O)c1sccc1C,306%,38*,66*,34,294%
Cc1nc(-c2ccc(C(=O)NCCO)cc2)cs1,177%,37*,40,17,116%
O=C1CC(c2ccco2)CC2=C1C1c3ccccc3C(=O)N1c1ccccc1N2 (stereo unspecified),?,-2,-4,-24,28%
COC(=O)N1C(=O)[C@](c2ccccc2)(C2CCCCC2)N1C(=O)OC,28%,16,12,54,62%
SMILES,Pf growth 48h,Cycloheximide cs,Shiga inhibitor,HCMV inh,Pf growth 96h
Nn1c(SCC(=O)Nc2ccc3c(c2)OCCO3)nnc1-c1ccccn1,-3%,-4,-7,?,1%
CCCS(=O)(=O)n1nc(-c2ccc(OC)cc2)cc1N,.,1,11,-25,10µM*
C=C1c2cccc(C(F)(F)F)c2O[C@H](C(=O)OCC)[C@@H]1CCCCCC,.,12,i,.,.
CSc1nsc(SCc2ccc(F)cc2)n1,12%,13*,8,-13,.
COc1cc(NC(=O)CN2CCN(C(=O)C3CCCO3)CC2)c(OC)cc1Cl (stereo unspecified),-5%,-2,-4,8,14%
Cc1cccc(-c2ccc3[nH]c4c(c3c2)CCN2C[C@@H]([C@H](C)O)[C@@H](N(C)C(=O)Nc3ccc(F)cc3)C[C@@H]42)c1,.,.,.,-6,.

# Screens as filed in PubChem.
